High-throughput results from PubChem BioAssay.
MITF inh: human MITF inhibition, primary screen. O75030. AlphaScreen MITF homodimerization, bead proximity signal. inhibition, % at 2.6 µM. hit rate 0.91% among 650,000. AID 1259374; in the data active = inhibition above about 50%;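 also: 0% = vehicle wells with protein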
GPR151 ag: activators of human GPR151. PathHunter beta-arrestin GPR151 cells, luminescence. activation, % at 11.2 µM. hit rate 1% among 650,000. AID 1508602; in the data active = activation above about 4.9%;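 also: 0% = median of compound wells and 100% = cells with positive control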
TEAD-YAP inh: TEAD-YAP interaction inhibition; HEK-TIYL cells, TEAD-Gal4/YAP UAS-luciferase luminescence; inhibition, % at 9.12 µM; hit rate 1.4% among 640,000; AID 1259422; in the data active = inhibition above about 32%;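 also: 0% = median of test compound wells and 100% = reference inhibitor wells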
FBW7 act: human FBW7 E3 ligase activation, primary screen | AlphaScreen FBW7–phospho-cyclin E peptide binding, activator screen | normalized activity (activation), % at 26.1 µM | hit rate 0.13% among 650,000 | AID 1259310; in the data active = normalized activity above about 1.9%;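 also: purified mutant Fbw7 with reduced substrate affinity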
Starred values were filed as active, the others as inactive; . = no result given. Shown are actives, neighbours in structure and some others; about 3.5% of the full set was active somewhere.

SMILES | MITF inh | GPR151 ag | TEAD-YAP inh | FBW7 act
N#CC1=C(SCC(=O)Nc2ccc(Br)cc2)NC(=O)CC1c1ccc(O)cc1 (stereo unspecified) | 14 | 0 | 39* | 0
c1cc(-c2cnc3ccc(NCc4ccc5c(c4)OCO5)nn23)ccn1 | 9 | 0 | 47* | 0
Cc1cccc(NC(=O)c2cc3ccc(O)cc3o/c2=N\c2sc3c(c2C#N)CCCC3)c1 | 10 | -1 | -2 | 0
CCN(CC)S(=O)(=O)c1cccc(C(=O)Nc2ccc(O)cc2)c1 | 5 | -2 | 48* | 0
CC1(C)CC2CC(C)(CN2CC(O)COc2ccccc2)C1 (stereo unspecified) | 19 | -2 | -10 | 0
Cc1cccc(N2CCN(C(=O)c3cccc(N4CCCC4=O)c3)C(C)C2)c1 (stereo unspecified) | 2 | -1 | 58* | 0
Clc1ccc(CNc2ncnc3ccccc23)cc1 | 1 | 5 | 57* | 0
O=C(Nc1nc2ccccc2[nH]1)c1cc(F)c(F)cc1Cl | 10 | -10 | 54* | 0
O=C(/C=C/c1ccc(Br)cc1)Nc1ccccn1 | 11 | -7 | 35* | 0
CCN(CC)c1ccc(/C=C2/C(=O)NC(=S)N(Cc3ccco3)C2=O)c(OC)c1 | 45 | 1 | 0 | -1
CCOC(=O)c1cn2nc(N3CCCCC3)ccc2n1 | -1 | -6 | 43* | 0
Cc1nn(C)c(C)c1-c1cc(Nc2ccc(Oc3ccccc3)cc2)nc(N)n1 | 40 | -1 | 54* | 0
CC(C)n1cnc2c(Nc3ccc(N4CCOCC4)cc3)nc(Nc3nc4ccccc4n3C)nc21 | -3 | 0 | 33* | 0
COc1cc(C(=O)N/N=C/c2cc(Br)cc(Cl)c2O)cc(OC)c1OC | 27 | 1 | 58* | -1
Cc1ccccc1OCc1nc2ccc(-c3cn[nH]c3)cc2c(=O)[nH]1 | -1 | 2 | 33* | 0
CCCCCCCCCCCCCCCCCC(=O)OCC | -13 | 0 | . | .
Cn1nc(CC(=O)Nc2cccc(F)c2)c2ccccc2c1=O | 18 | -2 | 34* | 0
Cc1ccc(-c2c[n+]3c(n2-c2ccccc2)SCC3)cc1 | -12 | 1 | 56* | 0
Cn1cccc1/C=C1\CS/C(=C\c2cccn2C)C1=O | 68* | 1 | -11 | -1
O=C(NC1CC1)c1ccc(-c2nc(NCCO)c3ncn(C4CCCCC4)c3n2)cc1 | 19 | 1 | 11 | 0
O=C(/C=C/c1ccc([N+](=O)[O-])s1)Nc1ccc(-c2nc3ccccc3[nH]2)cc1 | 2 | 0 | -8 | 0
Cc1ccccc1OCc1nc2ccc(-c3ccnc(N)n3)cc2[nH]1 | 6 | 1 | 52* | 0
Cc1ccc(-c2csc(/C(C#N)=C\Nc3ccc(S(N)(=O)=O)cc3)n2)cc1 | 6 | 2 | 9 | 2.7*
COc1cc(-c2cncc(-c3ccccc3N(C)C)n2)cc(OC)c1OC | -8 | 0 | -3 | 0
COc1ccc(C2C(C#N)=C(N)N(c3ccc(Cl)cc3)C3=C2C(=O)CCC3)cc1 (stereo unspecified) | 8 | 1 | -2 | 0
SMILES | MITF inh | GPR151 ag | TEAD-YAP inh | FBW7 act
Cc1[nH]n(-c2ccccc2)c(=O)c1C(=O)c1cccc(F)c1 | -9 | 0 | 46* | -1
Cc1ncn(-c2ccc(Nc3ncc4cccc(N5CCOCC5)c4n3)cc2)n1 | 1 | 0 | 48* | 0
NNC(=O)CNc1c(-c2ccsc2)nc2ccccn12 | 0 | 0 | 52* | 0
CN=c1scc(-c2ccc(C)c(C)c2)n1/N=C/c1ccc(O)c(O)c1O | 21 | -2 | 70* | -1
CCOC(=O)C1CCCN(c2c(NCCCc3ccccc3)c(=O)c2=O)C1 (stereo unspecified) | 6 | 0 | -13 | 0
Cc1ccc(NCC(=O)n2c3ccccc3c3ccccc32)cc1C | 21 | 0 | -4 | 1
CCOC(=O)COc1ccc(/C=C(/C#N)c2nc3ccc(OC)cc3[nH]2)cc1OCC | 16 | -1 | 0 | 0
CCCCOC(=O)Nc1nnc(C(C)C)s1 | 13 | 0 | -58 | 0
Cc1ccc(Oc2ccc(-c3cnc4ccccc4n3)cc2[N+](=O)[O-])cc1C | 1 | 0 | 14 | 1.9*
O=C(Nc1ccc2c(c1)OCO2)c1ccccc1SCC(=O)N1CCc2ccccc21 | -10 | -1 | 36* | 0
CCN1C(=O)NC(=O)/C(=C\c2cc(C)n(-c3ccc(O)cc3)c2C)C1=O | 9 | 1 | -3 | -1
CCOC(=O)c1sc(NC(=O)c2ccccc2)nc1C | -1 | -1 | -59 | 0
CCN(CC)CCn1c2ccccc2n2cc(-c3ccc(Cl)cc3)nc12 | -17 | 0 | 4 | 4.3*
COc1ccc(/C=C2/SC(=Nc3cccc(C)c3)NC2=O)c(OC)c1 | -2 | 1 | 54* | 0
CCn1c(SCC(=O)Nc2ccc(Oc3ccccc3)cc2)nnc1-c1ccncc1 | 5 | -2 | 7 | 0
NC(=O)/C(=N\O)c1nc(-c2ccc(Cl)cc2)cs1 | 21 | -2 | 32* | 0
CCN(CC)c1ccc2c(c1)OC(N)=C(C#N)C2c1cccc(F)c1 (stereo unspecified) | -13 | -1 | 68* | 0
O=C(c1ccc(Oc2cnccn2)cc1)N1CCOCC1 | 12 | -2 | 5 | 0
CCOC(=O)C1=C(CN2CCCC2)NC(=O)NC1c1cccs1 (stereo unspecified) | 4 | -1 | 4 | 1
Cn1nc(CC(=O)Nc2ccc(Cl)cc2)c2ccccc2c1=O | 19 | -1 | 39* | 1
O=C(Nc1nc(-c2ccc(F)cc2)cs1)c1ccc(Cl)cc1 | 11 | 2 | -8 | 1
CCCCC(=O)Nc1cc(C)c(Cl)cc1OC | 1 | 2 | -3 | 0
O=C1c2c(O)cc(O)cc2OC(c2ccc(O)c(O)c2)C1O (stereo unspecified) | 14 | 2 | -1 | 0
CCN(CC)CCCNC(=O)c1sc2ncnc(N3CCc4ccccc4C3)c2c1C | 5 | 0 | -17 | 0
FC(F)(F)c1cccc(CNc2nc(NCc3cccnc3)nc3c2ncn3-c2ccccc2)c1 | -8 | 0 | 48* | 0
SMILES | MITF inh | GPR151 ag | TEAD-YAP inh | FBW7 act
O=C(NCCc1ccccc1)c1ccc(OC2CCN(C(=O)c3ccoc3)CC2)cc1 | 11 | 1 | 53* | 0
O=C(Nn1cnc2sc3c(c2c1=O)CCCC3)c1cc(Br)ccc1O | -8 | 0 | 4 | 0
Cc1cc(C)nc(/N=C(\N)Nc2ccccc2)n1 | 3 | -1 | -1 | 0
CCOC(=O)C1C(=O)CC(O)(c2cccc([N+](=O)[O-])c2)CC1C=C(Cl)Cl (stereo unspecified) | 3 | 0 | -9 | 0
CCc1c(Cc2[nH]c(C)c(C(C)=O)c2C)[nH]c(C(=O)O)c1C | -146 | -2 | 8 | 15*
COc1ccc(C(NC(C)=O)c2cc(Cl)c3cccnc3c2O)cc1OC (stereo unspecified) | 21 | 0 | 4 | 0
CCOC(=O)CNC(=O)c1ccc(OC)c(I)c1 | 13 | 2 | -20 | 0
c1ccc2c(Nc3nc(Nc4ccc(N5CCOCC5)cc4)c4[nH]cnc4n3)nccc2c1 | 14 | -1 | 38* | 0
